Screening data deposited in PubChem BioAssay by Emory University Molecular Libraries Screening Center.
Measles inh: inhibitors of measles virus growth in cells, primary screen, measles RdRp inhibitor project, cell-based, single point, HTS. infected Vero cells, GFP fluorescence, 64 h; stronger effect = lower value. z-score (test concentration not listed). actives 0.1% (n = 33,000); in the data active means z-score below about -3
A number is an active result; - = inactive. The sample as a whole holds a higher share of hits than the screen did.

SMILES	Measles inh
CCOc1ccccc1NC(=O)CN1C(=O)C2C3C=CC(C3)C2C1=O (centres undefined)	-
CCN1CCN(c2cc(C)c3cc(NC(=O)Cc4cccc(C)c4)ccc3n2)CC1	-
Brc1ccc(C2CC(c3ccc(I)cc3)Nc3nnnn32)cc1 (centres undefined)	-
CC1CCCC(C)N1CCNC(=O)CCN1C(=O)COc2ccccc21 (centres undefined)	-
CCCCN(C)Cc1c(O)ccc2c(=O)c(-c3ccc(OC)c(OC)c3)c(C(F)(F)F)oc12	-
Cc1ncc(CO)c2cc(C(N)=O)c(=Nc3ccc(Oc4ccccc4)cc3)oc12	-
Cc1cc(N2CCN(C)CC2)nc2ccc(NC(=O)Cc3cccc(C(F)(F)F)c3)cc12	-3.15
COc1ccc(NC(=O)C2CCN(S(=O)(=O)c3cccc4nonc34)CC2)cc1Cl	-
COC(=O)c1ccc(C2C3=C(CC(c4ccco4)CC3=O)Nc3ccccc3N2C(C)=O)cc1 (centres undefined)	-
COCCn1c(=O)[nH]c2cc(C(=O)NC3CCN(Cc4ccccc4)CC3)ccc2c1=O	-
O=C(NCc1ccccn1)c1ccc(CNS(=O)(=O)c2ccc(Br)cc2)cc1	-
COc1cccc(C(=O)Nc2c3c(nn2-c2cccc(Cl)c2)CS(=O)C3)c1 (centres undefined)	-
COc1ccc(Br)cc1CN1C(=O)c2ccccc2C1C(=O)NC1CCC(C)CC1 (centres undefined)	-
O=C1C2C3CCC(C3)C2C(=O)N1c1ccccc1F (centres undefined)	-
N=c1n(CCO)c2ccccc2n1CCN1CCCCC1	-
COc1ccc(Cc2nc(C)cc(Cl)n2)cc1Cl	-3.84
O=C(NC1CCN(Cc2ccccc2)CC1)C1CCC(CNS(=O)(=O)c2ccc(Br)s2)CC1 (centres undefined)	-
CCCCCCCSc1nnc2nc(C)cc(C)n12	-3.12
CC(C)(C)c1cc(Br)ccc1OCCCN1CCOCC1	-3.29
CCCCOc1ccc(N2C(=O)C3C4C=CC(C4)C3C2=O)cc1 (centres undefined)	-3.34
COc1ccc(C(=O)N2CCN(CC=Cc3ccccc3)CC2)cc1	-
Cc1cc(N2CCN(C)CC2)nc2ccc(NC(=O)c3cccc(C(F)(F)F)c3)cc12	-
COc1ccc(C(=O)NC(NCCOC23CC4CC(CC(C4)C2)C3)(C(F)(F)F)C(F)(F)F)cc1	-
Cc1nn(C(C)(C)C)c(OC(=O)CCc2ccccc2)c1Sc1ccccc1[N+](=O)[O-]	-
COCCNC(=O)c1ccc2c(c1)N(Cc1ccccc1F)C(=O)CS2	-
SMILES	Measles inh
CCc1ccc(-n2c(=O)c3c4c(sc3n(CC(=O)N(CC)CC)c2=O)CCC4)cc1	-
O=C(CCN1C(=O)COc2ccccc21)NCCc1ccc(Cl)cc1	-
CCOc1ccc(C(=O)Oc2cccc3cccnc23)cc1Br	-3.5
Cc1cc(C(=O)Nc2sc3c(c2C(=O)OC(C)C)CCCC3)ccc1[N+](=O)[O-]	-
COCCn1c(=O)[nH]c2cc(C(=O)NCCN3CCN(c4ccccc4)CC3)ccc2c1=O	-3.6
COc1ccc(OC)c(-n2c(=S)[nH]c3cc(C(=O)Nc4ccc5c(c4)CCC5)ccc3c2=O)c1	-
O=C(Nc1cccc(-c2nc3ccccc3s2)c1)c1cccs1	-
COc1cccc2c1OC1(C)CC2NC(=O)N1c1cccc(C(=O)N2CCN(c3cccc(Cl)c3)CC2)c1 (centres undefined)	-
COc1ccc(CNC(=O)c2ccc3c(=O)n(-c4cc(OC)ccc4OC)c(=S)[nH]c3c2)cc1	-
COc1ccc(C)cc1NC(=O)C1CCN(C(=O)c2ccccc2C)CC1	-
O=C(NCc1cccc(Cl)c1)c1ccc(N2CC3CC(C2)c2cccc(=O)n2C3)c(NC(=O)c2ccc(Br)o2)c1 (centres undefined)	-
CCOC(=O)C1=CN(C(C)C)C=C(C(=O)OCC)C1c1cccc(OC)c1	-
Cc1cc(C)c2c(N)c(C(=O)Nc3cccc4ccccc34)sc2n1	-
COc1ccc(NC(=O)C2=C(C)NC3=C(C(=O)CC(c4ccc(OC)c(OC)c4)C3)C2c2ccc(C)cc2)cc1 (centres undefined)	-
